Mdm2 MdmX PPI – disrupts the human Mdm2-MdmX interaction | SaOS-2 split-luciferase Mdm2/MdmX complementation, luminescence | inhibition, % at 8 µM | actives 3% (n = 330,000) | AID 485346;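 active = inhibition of at least 50% at 8 µM in the primary screen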
Target sequence (O15151 whole entry, looked up): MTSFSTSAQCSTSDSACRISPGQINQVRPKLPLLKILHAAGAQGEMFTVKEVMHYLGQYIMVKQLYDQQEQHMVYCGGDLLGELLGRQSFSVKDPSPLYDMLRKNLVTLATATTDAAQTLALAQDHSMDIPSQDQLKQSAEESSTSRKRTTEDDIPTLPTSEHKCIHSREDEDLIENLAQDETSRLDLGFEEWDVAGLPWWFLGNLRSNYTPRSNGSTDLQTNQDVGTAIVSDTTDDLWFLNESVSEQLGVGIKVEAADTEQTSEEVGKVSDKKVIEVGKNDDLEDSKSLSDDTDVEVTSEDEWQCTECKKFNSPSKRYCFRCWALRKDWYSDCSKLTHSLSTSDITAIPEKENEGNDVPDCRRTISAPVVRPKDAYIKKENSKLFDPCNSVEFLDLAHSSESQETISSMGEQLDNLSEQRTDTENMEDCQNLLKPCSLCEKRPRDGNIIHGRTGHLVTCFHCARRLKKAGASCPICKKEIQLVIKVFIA
Target sequence (Q00987 whole entry, looked up): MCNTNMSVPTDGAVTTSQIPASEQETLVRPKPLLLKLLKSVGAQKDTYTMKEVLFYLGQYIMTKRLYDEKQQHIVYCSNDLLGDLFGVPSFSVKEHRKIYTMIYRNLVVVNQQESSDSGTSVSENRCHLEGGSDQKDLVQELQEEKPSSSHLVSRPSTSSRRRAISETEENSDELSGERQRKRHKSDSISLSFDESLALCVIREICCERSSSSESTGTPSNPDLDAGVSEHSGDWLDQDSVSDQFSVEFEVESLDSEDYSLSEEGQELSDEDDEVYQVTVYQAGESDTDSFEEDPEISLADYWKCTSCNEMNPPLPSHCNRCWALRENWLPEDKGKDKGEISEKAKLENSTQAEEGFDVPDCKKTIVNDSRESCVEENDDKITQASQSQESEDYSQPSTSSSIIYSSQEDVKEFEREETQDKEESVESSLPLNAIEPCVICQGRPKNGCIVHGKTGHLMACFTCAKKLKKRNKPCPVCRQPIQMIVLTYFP
Beta apoptosis – beta cell apoptosis inhibition; protection from apoptosis, % (test concentration not listed); INS-1E cytokine-induced death, ATP luminescence, 48 h; percent of positive-control rescue, neutral wells zero; AID 435005; actives 0.8% (n = 300,000);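 active = Every replicate reaches about 75%, or at least half do and their mean reaches it too, limit read from the data; inconclusive = At least half of replicates reach the limit but their mean does not; inactive = Under half of replicates reach the limit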;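 note: 0% = cytokine-treated negative control wells and 100% = positive control rescue; higher means more ATP so stronger rescue from cytokine killing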
MPTP inh – inhibitors of mitochondrial permeability transition pore. isolated mouse mitochondria, Ca2+ swelling absorbance, 30 min. actives 1.4% (n = 360,000). inhibition, % at 10 µM;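 active = inhibition of 50% or more, scaled per plate between neutral and stimulator controls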;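 note: 0% = DMSO wells given calcium and 100% = 1 mM EGTA wells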
Calb FLC – C. albicans growth modulation with fluconazole. C. albicans CaCi-2 (fluconazole-resistant clinical isolate) + fluconazole, Alamar Blue growth, 48 h. growth inhibition, % (test concentration not listed). actives 0.57% (n = 300,000);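 active = growth inhibition above about 58% in most replicates, limit read from the data, passing the limit was not always enough; inconclusive = exactly half the replicates above a set limit; inactive = most replicates below a set limit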;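 note: all wells also contain fluconazole at 8 µg/ml as a sub-toxic cotreatment; 0% = median of DMSO wells and 100% = median of geldanamycin control wells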
CSC inhib – cancer stem cell inhibition; inhibition, % at 7.5 µM; actives 1.1% (n = 300,000); AID 2717; cancer stem cell-like cells viability, luminescence; in the data active = inhibition above about 75%; inconclusive = no clear call, values can overlap the other calls; tested in HMLE shEcad cells
SKKanGAS inh – blocks kanamycin growth of S. pyogenes SKKanGAS strain. BacTiter-Glo, 6 h. inhibition, % at 7.5 µM. actives 1.3% (n = 300,000);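 active = mean replicate score, as percent of positive control median, at least 50; inconclusive = mean below 50 but one replicate at or above 50; inactive = mean and every replicate below 50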;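 note: strain carries kanamycin resistance gene driven by streptokinase promoter and grows in 40 µg/ml kanamycin; loss of luminescence reflects streptokinase promoter inhibition or plain growth inhibition; 0% = median of DMSO wells and 100% = positive control at its reference dose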
MPTP counter – membrane potential counter-screen of mitochondrial pore inhibitors; actives 78% (n = 5,000); inhibition, % at 10 µM; shares compounds with MPTP inh; isolated mitochondria, Rhodamine 123 fluorescence; in the data active = inhibition above about 22%;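 note: 0% = DMSO vehicle and 100% = positive control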
MPTP abs DR – MPTP inhibition, dose response swelling confirmation. shares compounds with MPTP inh. isolated mitochondria swelling, absorbance. IC50, µM. actives 58% (n = 780). AID 651561; in the data active = IC50 below about 20 µM
MPTP counter DR – counter-screen for mitochondrial permeability transition pore inhibitors, dose response. shares compounds with MPTP inh. isolated mitochondria counterscreen, fluorescence read-out. IC50, µM. actives 49% (n = 780); in the data active = IC50 below about 80 µM
* marks the source's active call; other numbers are inactive results; i = inactive; ? = inconclusive; . = no result given; + = active, no number. The list is not random: actives were taken first. Their share in the collection is about 5.4%.

SMILES | Mdm2 MdmX PPI | Beta apoptosis | MPTP inh | Calb FLC | CSC inhib | SKKanGAS inh | MPTP counter | others
COc1ccc(OC)c(NC2=NC3(CCCCC3)N=C(N)N2)c1 | 28 | -1 | 0 | 12 | -8 | 2 | .
CCn1nc(C(=O)NNC(=O)COc2ccc(OC)cc2)c2ccccc2c1=O | -5 | 0 | 0 | -2 | -11 | 14 | .
CC(C)(C)c1cc(CCC(=O)NNC(=O)c2ccco2)cc(C(C)(C)C)c1O | 20 | 0 | 1 | 1 | -3 | 23 | .
O=C1N[C@@H](Cc2c[nH]c3ccccc23)COC(=O)[C@H](Cc2ccc(F)cc2)C/C=C\C[C@H]1CC(=O)N(CCO)Cc1ccccc1 | 32 | -9 | 0 | . | 33 | . | .
Cc1cc2oc(=O)cc(C)c2cc1NC(=O)CCC(=O)O | 29 | 2 | -1 | -6 | -17 | -11 | .
COCC(C)n1c(C)cc(C(=O)CSc2nc3ccccc3c(=O)[nH]2)c1C (configuration not stated) | 19 | 11 | 76* | -2 | 3 | 9 | 35*
COc1ccc(CNc2oc(COc3ccc(Cl)cc3)nc2C#N)cc1 | 34 | -5 | 7 | -3 | . | 10 | .
CC(=O)N1CCC2(CC1)NC(=O)N(c1ccccc1)N2 | -1 | -3 | 0 | 7 | 5 | 12 | .
COc1ccc(NC(=O)C2Cc3c(-c4cccc(F)c4)ccnc3O2)cc1OC (configuration not stated) | . | . | 68* | . | . | . | 65*
CCCCCCCCCCCC(=O)c1c(O)cccc1O | 17 | -2 | 66* | 1 | -5 | 103* | 56*
Cc1ccc(CN2CC(C(=O)NC3CCCC(C)C3C)CC2=O)cc1 (configuration not stated) | -15 | -5 | -1 | . | . | . | .
Cc1c(C(=O)N(C)c2ccccc2)oc2c1C(O)CC(C)(C)C2 (configuration not stated) | 4 | . | 1 | -4 | -12 | -3 | .
CCCOc1nc2c(c(=O)n(C)c(=O)n2C)n1Cc1cccc2ccccc12 | 24 | 103* | 70* | 25 | 5 | 8 | 74*
S=C(Nc1cccc(Cl)c1)NC1CCCCC1 | 8 | -3 | 99* | -6 | -18 | 2 | 108*
O=C(Nc1ccc([N+](=O)[O-])cc1)Nc1ccc2c(c1)OCCO2 | -177 | 10 | 95* | ? | 1 | 0 | 90*
c1ccc(-c2cc(-c3nc4ccccc4[nH]3)c3ccccc3n2)cc1 | 41 | 21 | 98* | ? | 64 | 7 | 83*
O=S(=O)(NCc1ccncc1)c1ccc(Br)s1 | 14 | 116* | 63* | 10 | 5 | -7 | 96*
Clc1ccc2c(c1)nc1n2CCCC1 | -10 | 3 | -1 | 2 | -6 | -2 | .
Cc1ccc(S(=O)(=O)c2c(N)n(CC3CCOC3)c3nc4ccccc4nc23)cc1 (configuration not stated) | 5 | -2 | 0 | 0 | 3 | 18 | .
CCn1nc(C(=O)NCCc2ccc(S(N)(=O)=O)cc2)c2ccccc2c1=O | 11 | 1 | -1 | -6 | . | -2 | .
Cc1cccc(CC(=O)N2CCOCC2)c1 | -3 | -2 | 0 | -3 | -1 | 5 | .
COc1ccc(-c2nnc(CSc3nnc(-c4ccncc4)n3C3CCCCC3)o2)cc1OC | -1 | -2 | 5 | -9 | 5 | -14 | .
CCCCCn1c(N)c(-c2nc3ccccc3o2)c2c([N+](=O)[O-])nn(CC)c(=O)c21 | 33 | 39 | 23 | 1 | 2 | 8 | .
CC(C)c1cc(C(=O)NNC(=S)NCc2ccco2)c(O)c(C(C)C)c1 | 34 | 8 | 85* | 37 | -5 | 20 | 83*
CCCCC1C(=O)N(c2ccccc2)N(c2ccccc2)C1=O | 15 | -7 | 2 | . | -1 | 11 | .
SMILES | Mdm2 MdmX PPI | Beta apoptosis | MPTP inh | Calb FLC | CSC inhib | SKKanGAS inh | MPTP counter | others
COC(=O)c1ccc(COC(=O)C(CCSC)NC(=O)COc2ccccc2)cc1 (configuration not stated) | 12 | . | 1 | -8 | -6 | -3 | .
Nc1nc(N2CCN(C/C=C/c3ccccc3)CC2)nc2ccccc12 | 7 | . | 63* | . | 25 | . | -6 | MPTP abs DR=i;MPTP counter DR=59*
CCCOc1ccc(Cn2cnc3ccccc32)cc1 | 5 | 15 | 89* | . | 1 | . | 77*
CCOc1ccc(NC(=O)c2ccccc2NS(=O)(=O)c2ccc(F)cc2)c([N+](=O)[O-])c1 | 23 | 39 | 92* | 4 | 41 | -1 | 94*
COc1ccc(C=NNc2ccc([N+](=O)[O-])cc2S(=O)(=O)Nc2ccccc2C(=O)O)cc1OC | -10 | 4 | 60* | . | 33 | . | 37*
OC(CNCC1CCCO1)Cn1c2ccccc2c2ccccc21 (configuration not stated) | 32 | -5 | 74* | -12 | -1 | -7 | -9 | MPTP abs DR=10*;MPTP counter DR=>80
COc1cc(OC)nc(Oc2ccc(NC(C)=O)cc2)n1 | 6 | 1 | 0 | 36 | 11 | 0 | .
COc1cc(N(C)C)ccc1C=c1c2ccccc2n2c1cc(-c1ccccc1)[n+]2C | . | . | 56* | . | . | . | 77*
Cc1ccc2[nH]c3c(N4CCc5ccccc5C4)ncnc3c2c1 | 39 | 101* | 106* | 60 | -8 | 34 | 93*
CC(NC(=O)Nc1ccc(Br)cc1)C(C)(C)C (configuration not stated) | 13 | 2 | 78* | 0 | 2 | -15 | 93*
S=C(NCc1ccncc1)Nc1ccc(Cl)c(Cl)c1 | -5 | -9 | 88* | -2 | 12 | 5 | 92*
CCCCn1c(C)nc2cc(S(=O)(=O)N3CCOCC3)ccc21 | 7 | -4 | 0 | . | -14 | . | .
O=C(N/N=C/c1cccc([N+](=O)[O-])c1)c1cc(-c2ccc3c4c(cccc24)CC3)n[nH]1 | 4 | 5 | 3 | 8 | 24 | 11 | .
Cc1ccc(-c2nc3cccnc3o2)cc1NC(=O)COc1ccc(C(C)(C)C)cc1 | 21 | 34 | 85* | -7 | -3 | 14 | 23*
CCCCNc1c(-c2ccc(OC)c(SC3CCCCC3)c2)nc2ccc(Cl)cn12 | 23 | 34 | 1 | . | 37 | . | .
CC(C)(C)c1ccc(C(=O)N2CCN(c3nc4ccccc4o3)CC2)cc1 | 40 | 35 | 52* | -5 | . | 4 | 44*
c1ccc2c(c1)OCC(CNc1ncnc3sccc13)O2 (configuration not stated) | . | 107* | 99* | 80* | 8 | -3 | 103*
O=C(O)c1ccc(N/N=C/c2cn(Cc3ccc(F)cc3)c3ccccc23)cc1 | 3 | -7 | 7 | -10 | 4 | 29 | .
